The sample as a whole holds a higher share of hits than the screen did.
Pf Dd2 growth – Plasmodium falciparum Dd2 growth inhibition | P. falciparum Dd2 growth, SYBR Green, 72 h | Potency, µM (doses to about 28.9 µM), actives largely listed as inhibitors | hit rate 4.3% among 120,000; active = well fitted inhibition curve with a large enough effect; also: nearly all actives have a fitted effect of over 65% in size
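Infected erythrocytes (Dd2, 0.3% parasitemia, 2.5% hematocrit final) are added to compound in RPMI-1640/Albumax II medium, grown 72 h at 37C in low oxygen, then lysed with saponin/Triton-X containing SYBR Green and read by fluorescence.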
Of the large screens only hits and unclear results are named; the others gave an inactive call.

COc1ccc(CC(=O)N2CCc3cc(OC)c(OC)cc3C2COc2ccc(F)cc2)cc1OC (configuration not stated)	Pf Dd2 growth 11µM
N#Cc1ccc(C(=O)N2CCCN(S(=O)(=O)c3ccccc3)CCC(=O)NCC2)cc1	none
O=C(NC[C@H]1OC[C@@H](NC2CCOCC2)[C@@H]1O)N1CCOCC1	none
CC(C)NC(=O)CC[C@@H]1CNC(=O)[C@@H]2C[C@H](NCc3ccc(CO)o3)CN12	none
O=C([C@@H]1C[C@H](Oc2cccnc2)CN1S(=O)(=O)c1ccccc1)N1CCOCC1	none
CCOc1ccc(CNC(=O)CCC(=O)N2CC3CCCN3c3ccccc32)cc1 (configuration not stated)	Pf Dd2 growth 13µM
CC(=O)N1CC[C@H](c2nnc(Cc3c[nH]c4ccccc34)o2)C1	none
Clc1ccccc1Nc1cnc2ccc(N3CCOCC3)nn12	none
C[S+](=O)([O-])N1Cc2ccccc2CC2(CCCN(Cc3ccccn3)C2)C1 (configuration not stated)	none
Cc1cc(C)c(CNC(=O)c2nc(-c3cccc(N4CCOCC4)c3)cc3[nH]ccc23)c(=O)[nH]1	Pf Dd2 growth 8.9µM
Cc1cccc(-c2ccc(CN)cc2)c1	Pf Dd2 growth 11.2µM
CC(C)(O)C#Cc1ccc(C(=O)N2CCOCC2CC(=O)O)o1 (configuration not stated)	none
COc1ccc(-c2nnc(C[C@@H]3C[C@@H](C(C)C)[C@H](CN4CCN(C)CC4)C=C3C)o2)cc1	none
CN(C)CCN(C)[C@H]1[C@@H]2OC[C@@H](O2)[C@@H](NCc2cnc3ccccc3c2)[C@@H]1O	none
CC(=O)N1CCc2c(sc3c2c(=O)n(-c2ccccc2)c(=O)n3CC(=O)Nc2cccc(C)c2)C1	none
COc1cccc(-c2cc3c(=O)n(CCNC(=O)c4cc5ccccc5[nH]4)ccn3n2)c1	none
CN1[C@@H](CCC(=O)NCc2ccco2)CNC(=O)[C@@H]2[C@H]1CCN2Cc1ccccn1	none
O=C(COc1ccccc1)Nc1ccc([C@@H](O)[C@H]2COCC(=O)N2CCCc2ccccc2)cc1	Pf Dd2 growth 7.94µM
Cc1cc(C(=O)N[C@H](C)c2c(-c3ccc(F)cc3)noc2C(=O)O)c(C)o1	none
CCCNC(=O)[C@@H]1Cc2c[nH]c3cccc(c23)[C@H](CC(C)C)N1	none
O=C(c1ccccc1F)N1CCCC(n2cc(-c3nc(C4CC4)no3)nn2)C1 (configuration not stated)	none
CCOc1ccc(NC(=O)c2nnn3c2COC(c2ccc(Cl)cc2)C3)cc1 (configuration not stated)	none
COCCNc1ccc2nnc(-c3cc(C#N)ccn3)n2n1	none
COc1c(F)cc(CNCC2(O)CCCNC2)cc1F (configuration not stated)	none
CC(C)C(=O)N1Cc2ccccc2CC2(CCCCN2Cc2ccccn2)C1 (configuration not stated)	Pf Dd2 growth 13µM
O=c1c2oc3ccccc3c2n(Cc2ccccc2)c(=O)n1Cc1ccc2c(c1)OCO2	none
COc1ccc(-c2cc3nc(C)c(CCC(=O)N4CCN(c5ccc(F)cc5)CC4)c(C)n3n2)c(OC)c1	Pf Dd2 growth 10µM
CC(C)c1nc(-c2ccc(OC3CCNC3)cc2)no1 (configuration not stated)	none
COc1cccc([S+](=O)([O-])N2CCC3(CC2)C(=NC2CCCC2)NC(=O)N3c2cc(F)cc(F)c2)c1	none
Cc1ccccc1-c1cc(-c2c(C)noc2C)c2cncn2c1	Pf Dd2 growth 3.16µM
COc1ncccc1-c1cc(-c2ccc(=O)[nH]c2)c2cncn2c1	none
Cc1cc(Cl)ccc1NS(=O)(=O)c1ccc2c(c1)CCN2S(C)(=O)=O	none
O=C1CC(c2ccccc2)N(Cc2ccncc2)CCCN(C(=O)c2cc3ccccc3[nH]2)CCN1 (configuration not stated)	Pf Dd2 growth 3.5µM
CC(C)n1cnnc1CN(C)Cc1cn(-c2ccccc2)nn1	none
CC(=O)Nc1ccc(CC(=O)N2CCc3c(c(-c4nncn4C)nn3C)C2)cc1	none
O=C(NCC1CCCO1)N1CCc2c(nc3cc(-c4ccccc4Cl)[nH]n3c2=O)C1 (configuration not stated)	none
COCCN1C(=O)c2ccccc2C(C(=O)Nc2ccc(OC)c(OC)c2)C12CCCC2 (configuration not stated)	none
CCOC(=O)c1ccccc1NC(=O)Cn1nc2n(c1=O)CCCCC2	none
COc1ncccc1-c1csc(CN2CCCC(C)(NC(C)=O)C2)c1 (configuration not stated)	none
CCOCC(=O)N1CCCC(c2nc(-c3ccccc3)no2)CCNC(=O)CC1 (configuration not stated)	none
CCc1ccc(C(=O)N2CCC(OC3CCN(C)CC3)CC2)cc1	none
CN1CCN(Cc2nc(C3(O)CCNCC3)cs2)CC1	none
CC(=O)NC1(C)CN(Cc2ccc(-c3cccc(C(F)(F)F)c3)s2)C1	Pf Dd2 growth 7.1µM
COC(=O)[C@H]1CCCN1C(=O)[C@@H]1[C@@H](NC(=O)Nc2ccc(F)cc2F)CCN1C(=O)c1cccn1C	none
O=C(c1ccc(F)c(Cl)c1)N1CCCC2(C1)NC(=O)N(Cc1ccccc1)C2=O (configuration not stated)	none
CNC(=O)[C@@H]1CN(C(=O)c2ccn(C)n2)C[C@H]1COC	none
CC(C)c1noc(C2CCCN(S(=O)(=O)c3ccccc3)CCC(=O)NCC2)n1 (configuration not stated)	none
CCCOC(=O)c1cccc(Nc2nc(C(=O)OCC)nc3ccccc23)c1	Pf Dd2 growth 5.6µM
Cc1cn2nc(C(=O)NC3CCc4ccccc43)cc2c(N2CCCC2)n1 (configuration not stated)	Pf Dd2 growth 5.62µM
COc1ccc(C2=NOC3(CCN(Cc4ccccc4)C3)C2)cc1 (configuration not stated)	none
CC1(C(=O)NCCCN2CCCc3ccccc32)CCCCC(=O)N1 (configuration not stated)	none
O=C(Nc1ccccc1F)C1c2ccccc2C(=O)N(Cc2ccccc2)C12CCCC2 (configuration not stated)	Pf Dd2 growth 11µM
Cc1cc(CN2CCC3(CC(c4cccc(C(F)(F)F)c4)=NO3)C2)no1 (configuration not stated)	none
CCCC(=O)N1CCC(Oc2ccc3c(cnn3CCC(=O)O)c2)CC1	none
Cc1ccc2nc(Cl)c3cc(C(=O)NC4CCCCCC4)sc3c2c1	none
CCN1c2cc(C(=O)NCc3cccc(Cl)c3)ccc2C(=O)N2CCCCCC21 (configuration not stated)	none
COC[C@@H]1CN(c2cnccn2)C[C@H]1C(=O)NCc1ccccc1F	none
CC(=O)C1=C(c2ccc(Cl)c(Cl)c2)N(C(C)=O)n2c(C)nnc2S1	Pf Dd2 growth 2.82µM
Cc1ccccc1NC(=O)c1ccc2c(c1)c(C)c(C)n2Cc1ccccc1	none
c1cc2nc(C3CCNCC3)[nH]c2cn1	none
COCCNC(=O)c1cc2c(Cl)nc3ccc(C)cc3c2s1	none
O=C1CCN(C(=O)[C@@H](Cc2ccccc2)NS(=O)(=O)c2ccc3c(c2)CCC3)CCOCCN1	none
CC(C)NC(=O)NC[C@H]1O[C@@H](CO)[C@@H](O)[C@H]1N(C)CCN(C)C	none
c1ccc2oc([C@H]3CCN(C4CCOCC4)C3)nc2c1	none
Cc1ccc(/C=C/C(=O)Nc2ccc3nc(N4CCC(C)CC4)cc(C)c3c2)cc1	none
O=C(O)c1ccc(CN2Cc3[nH]cnc3C[C@H]2C(=O)NCc2ccco2)cc1	none
CN(CC1(C)CCOCC1)C(=O)c1cc(Cl)ccc1F	none
COCCOC1CCOC2(CCN(C(=O)c3nccc4ccccc34)CC2)C1 (configuration not stated)	none
COCCN1C(=O)c2cccn2CC1CNC(=O)c1cccc2nccnc12 (configuration not stated)	none
COC1CN(c2cccc(F)c2)C12CCN(C(=O)C1CCCCC1)CC2 (configuration not stated)	Pf Dd2 growth 10µM
CC(=O)N[C@H]1CCN(CCC(=O)Nc2ccc(F)c(Cl)c2)C1	none
COc1ccc(C(=O)N[C@@H]2CCC[C@@H]2C(=O)N2CCOCC2)cc1	none
CCOc1ccc(NC(=O)c2cc3nc(-c4ccc(OC)cc4)cc(C(F)(F)F)n3n2)cc1	none
Cc1cccnc1C(=O)N[C@@H]1CN(C2CCOCC2)C[C@H]1CN(C)C	none
CCCN1CCN(c2cc3c(cc2F)c(=O)c(S(=O)(=O)c2ccc(CC)cc2)cn3CC)CC1	Pf Dd2 growth 10µM
